From PubChem BioAssay
Shown are actives, neighbours in structure and some others; about 10% of the full set was active somewhere.
JMJD2A Tudor inh: qHTS Assay for Inhibitors of JMJD2A-Tudor Domain; AlphaScreen JMJD2A-Tudor / H3K4me3 peptide binding; Potency, µM (highest dose often 114 µM), inactives show at the top dose activity change, negative = inhibition, usual class: inhibitors; 390,000 tested, 4.4% active; also: % is scaled to controls: 0 for no effect and ±100 for the full control effect; nearly all actives have a fitted effect of over 50% in size
G9a inh: qHTS Assay for Inhibitors of Histone Lysine Methyltransferase G9a. Histone-lysine N-methyltransferase EHMT2 (Homo sapiens), Q96KQ7. G9a H3K9 monomethylation, AlphaScreen, 2 h. Potency, µM (doses to about 102 µM), without a hit: top-dose activity, negative = inhibition, usual class: inhibitors. 350,000 tested, 8.8% active; also: % is scaled to controls: 0 for no effect and ±100 for the full control effect; nearly all actives have a fitted effect of over 75% in size
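Readings reflect AlphaScreen signal from monomethyl-H3K9 antibody detection. HMT at 20 nM; substrate b-H3K9 500 nM; cofactor SAM 20 uM; 2 h RT reaction; compounds tested as titrations in qHTS with 15 min preincubation.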
HP1b binding inh: HTS for Inhibitors of HP1-beta Chromodomain Interactions with Methylated Histone Tails; Chromobox protein homolog 1 (Homo sapiens), P83916; AlphaScreen HP1-beta / biotin-H3K9me3 peptide binding; Potency, µM (top dose mostly 114 µM), without a hit: top-dose activity change, negative = inhibition, most hits filed as inhibitors; 390,000 tested, 0.56% active; AID 540317, 2011; also: nearly all actives have a fitted effect of over 70% in size
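AlphaScreen: HP1-beta (50 nM) preformed 30 min with biotin-H3(1-18)K9me3 peptide (50 nM) in PBS pH 7.4, 0.01% Tween-20. Compound added for 30 min at RT, then streptavidin donor/nickel chelate acceptor beads (10 ug/mL) for 30 min.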
BAZ2B inh: qHTS Assay for Inhibitors of BAZ2B. Bromodomain adjacent to zinc finger domain protein 2B (Homo sapiens), Q9UIF8. AlphaScreen BAZ2B-H3K14Ac peptide displacement. Potency, µM (top dose mostly 114 µM), for the others: at the highest dose activity change, negative = inhibition, most hits filed as inhibitors. 360,000 tested, 4.4% active. AID 504333, 2011; also: % is scaled to controls: 0 for no effect and ±100 for the full control effect; nearly all actives have a fitted effect of over 60% in size
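Complex of BAZ2B and biotin-H3K14Ac (50 nM apiece) forms over 30 min at RT, then faces library compounds up to 110 uM for another 30 min; AlphaScreen beads added, 20 min dark incubation, luminescence read.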
L3MBTL1 block: qHTS Assay for the Inhibitors of L3MBTL1. Lethal(3)malignant brain tumor-like protein 1 (Homo sapiens), Q9Y468. AlphaScreen L3MBTL1–H3K9me1 peptide binding. Potency, µM (titrated, usually from 57.1 µM), for inactives: at the top dose activity, negative = inhibition, hits mostly inhibitors. 230,000 tested, 0.66% active. AID 485360, 2010; also: % is scaled to controls: 0 for no effect and ±100 for the full control effect; nearly all actives have a fitted effect of over 60% in size
Target sequence (Q9Y468 whole entry, looked up): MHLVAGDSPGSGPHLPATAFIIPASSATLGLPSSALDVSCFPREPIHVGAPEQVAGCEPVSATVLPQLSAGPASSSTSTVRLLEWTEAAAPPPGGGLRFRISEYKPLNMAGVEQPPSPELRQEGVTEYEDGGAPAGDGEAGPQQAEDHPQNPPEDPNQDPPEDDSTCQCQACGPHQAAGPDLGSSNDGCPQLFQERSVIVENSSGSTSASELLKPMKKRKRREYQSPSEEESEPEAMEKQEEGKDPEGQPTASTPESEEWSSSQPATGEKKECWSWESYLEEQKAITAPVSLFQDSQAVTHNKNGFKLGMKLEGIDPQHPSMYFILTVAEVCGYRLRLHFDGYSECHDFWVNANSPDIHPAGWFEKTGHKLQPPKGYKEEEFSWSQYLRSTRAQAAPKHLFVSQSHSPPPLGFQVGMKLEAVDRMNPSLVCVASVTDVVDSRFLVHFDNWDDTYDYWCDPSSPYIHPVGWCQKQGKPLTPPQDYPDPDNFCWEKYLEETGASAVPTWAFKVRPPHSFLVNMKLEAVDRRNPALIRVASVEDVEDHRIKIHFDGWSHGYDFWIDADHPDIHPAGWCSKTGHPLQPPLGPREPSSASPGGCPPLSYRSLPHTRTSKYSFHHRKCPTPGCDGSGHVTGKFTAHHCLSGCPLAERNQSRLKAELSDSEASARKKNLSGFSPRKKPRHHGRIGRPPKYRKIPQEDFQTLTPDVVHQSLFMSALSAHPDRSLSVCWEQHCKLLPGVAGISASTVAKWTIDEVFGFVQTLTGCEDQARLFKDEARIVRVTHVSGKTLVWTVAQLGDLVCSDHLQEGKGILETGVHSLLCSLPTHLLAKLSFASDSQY
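L3MBTL1 (50 nM) pre-complexed 30 min with biotinylated H3(1-15)K9me1 peptide (75 nM), then compounds added for 30 min at room temperature; AlphaScreen streptavidin donor/nickel chelate acceptor beads (10 ug/mL final) read after 30 min dark incubation.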
GLS inh: qHTS for Inhibitors of Glutaminase (GLS); GLS enzymatic activity, qHTS titration; Potency, µM (highest dose often 45.5 µM), without a hit: at the top dose activity change, negative = inhibition, actives largely listed as inhibitors; 410,000 tested, 0.21% active; AID 624170, 2012; also: % is scaled to controls: 0 for no effect and ±100 for the full control effect
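Human kidney-isoform GLS in 45 mM KH2PO4 pH 8.2, 0.02% Tween-20, with compound, started with 1mM L-Glutamine (added stock). Glutamate oxidase/HRP/Amplex red coupled fluorescence read at start and after 30 min at RT.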
Active calls of the source: *; ? = inconclusive; · = no result given; [ ] = another dose, or the depositor's remark. Calls follow the shape of the dose curve; as a rule, active = well fitted curve in the direction sought with a large enough effect; inconclusive = small, poorly fitted or top-dose-only effect, or another doubt; inactive = no such curve, though single readings can be large; an effect the other way counts as inactive or inconclusive. Potency is read from the fitted curve at half-maximal effect.

SMILES	JMJD2A Tudor inh	G9a inh	HP1b binding inh	BAZ2B inh	L3MBTL1 block	GLS inh
Cc1nc2cc(N=NC3=C(O)CCCC3=O)ccc2s1	?	?	-17.1%	56.2µM*	-26.4%	6.2%
NC(=S)Nc1cnc2ccccc2c1	-9.0%	50.1µM*	21.2%	9.2%	0.7%	8.8%
O=C(Nc1nc2c(s1)COc1ccccc1-2)c1cccs1	-4.1%	44.7µM*	30.8%	-2.6%	·	18.6%
COc1ccc(CN2CCN(Cc3c[nH]c4ccccc34)CC2)cc1OC	·	·	·	·	·	14.1%
COc1ccc(S(=O)(=O)N2CCN(Cc3ccccc3)CC2)cc1	-12.0%	0.0%[59 µM]	10.0%	10.8%	-1.8%	3.9%
Cn1c(=O)c2[nH]c(SCCN3CCCCC3)nc2n(C)c1=S	-21.4%	·	5.5%[57 µM]	·	·	5.8%
O=[N+]([O-])c1cc(-c2ccc(C(=S)N3CCOCC3)o2)ccc1Cl	39.8µM*	1.78µM*	10µM*	31.6µM*	-25.0%	-14.8%
O=c1n(Cc2ccc(F)cc2)c2ccccc2c2nc(-c3ccccc3)nn12	-12.3%	2.3%[59 µM]	41.4%	-10.1%	·	-6.7%
C/C(=N/NC(=O)OC(C)(C)C)c1ccco1	-5.5%	9.8%	48.4%	14.9%	-6.4%	1.5%
O=C(c1cccs1)N1CCN(Cc2cccc([N+](=O)[O-])c2)CC1	20µM*	11.2µM*	?	28.2µM*	1.5%	0.9%
Cc1ccc(Nc2nnc(-c3ccc4c(c3)OCO4)o2)c(C)c1	-10.9%	25.1µM*	-14.3%	-9.8%	2.0%	-15.9%
CC(C)CNC(=S)Nc1ccc(S(N)(=O)=O)cc1	-12.1%	39.8µM*	-17.1%	-4.5%	1.8%	17.5%
COc1cccc(C(=O)NCCCNC(=O)c2ccco2)c1	-4.1%	20.6%	31.0%	7.5%	·	-5.6%
COC(=O)C(c1ccccc1Cl)N1CCc2sccc2C1 (stereo not given)	·	20.2%[59 µM]	·	·	·	11.7%
O=C(CSc1nc2c(sc3ccccc32)c(=O)n1CCCC(=O)NC1CCCC1)Nc1ccc(F)cc1	9.4%	4.8%[59 µM]	43.9%	-14.3%	·	7.5%
O=C(O)c1csc(N/N=C/c2ccc(Br)cc2)n1	-19.6%	35.5µM*	30.4%	79.4µM*	-18.2%	3.2%
Cn1c(=O)c2cc(S(=O)(=O)NC(C(=O)N3CCCCCC3)c3ccccc3)ccc2n(C)c1=O (stereo not given)	-2.8%	44.7µM*	77.3%	14.2%	·	0.8%
CCn1c(SCC(=O)N/N=C/c2ccc(C)o2)nnc1-c1ccc(C)cc1	?	44.7µM*	33.0%	-2.6%	-0.1%	11.0%
CSc1ccc(CNC(=O)Cn2c(-c3cccs3)cc3cc(F)ccc32)cc1	-1.7%	7.7%[59 µM]	41.8%	3.8%	·	-0.3%
COc1ccc(CNC(=O)CCCc2nnc3n(C(C)C)c(=O)c4sccc4n23)cc1	-16.5%	-8.8%[59 µM]	28.6%	-24.1%	·	-9.2%
Cc1ccc(S(=O)(=O)Nn2c(C)nnc2-n2nc(C)cc2C)cc1	50.1µM*	-41.7%[59 µM]	5.2%	70.8µM*	-0.6%	-0.1%
O=C(c1ccccc1-c1nc2ccccc2[nH]1)N1CCOCC1	-4.5%	5.9%[12.7 µM]	27.0%	-3.0%	·	4.0%
COc1ccc(C2Nc3ccccc3C(=O)N2Cc2ccccn2)cc1COc1ccc(NC(C)=O)cc1 (stereo not given)	56.2µM*	·	·	·	·	·
COc1cccc(C(=O)N2CCOCC2)c1	5.2%	0.0%	28.4%	-8.4%	?	1.1%
COC(=O)c1nn(-c2ccc(OC)cc2)c(=O)cc1Sc1ccc(C)cc1	-15.4%	2.9%	34.2%	-8.7%	-27.8%	4.1%
SMILES	JMJD2A Tudor inh	G9a inh	HP1b binding inh	BAZ2B inh	L3MBTL1 block	GLS inh
Cc1nc2ccc(C(=O)O)cc2c2c1CC(CN)O2 (stereo not given)	?	79.4µM*	1.0%	-11.2%	8.2%	-24.5%
O=C(NC1CCN(C(=S)NCCc2ccccc2)CC1)C1CC1	-4.8%	10µM*	70.3%	?	5.2%	0.1%
Cc1ccc(-c2cc(C(=O)N3CCN(S(=O)(=O)c4ccc(Br)cc4)CC3)[nH]n2)c(C)c1	-14.9%	2.3%[59 µM]	14.2%	-2.2%	·	-6.6%
CCOC(=O)c1cccc(NC(=O)c2cc3ccccn3n2)c1	-1.6%	-16.2%[59 µM]	28.5%	3.3%	·	2.0%
Cn1cccc1-c1nc2ccc(NC(=O)c3ccc([N+](=O)[O-])cc3)cc2[nH]1	-0.7%	?	20.8%	2.6%	·	-6.9%
c1ccc(-c2nc3ccccc3[nH]2)cc1	-8.3%	-2.7%[12.7 µM]	34.6%	3.3%	·	11.0%
CN(C)c1ccc(/C=C2\CCCCC2=O)cc1	?	50.1µM*	-9.2%	?	-7.2%	21.1%
Nc1ccc(S(=O)(=O)NC2(C(F)(F)F)NC(=O)N(c3cccc(Cl)c3)C2=O)cc1 (stereo not given)	-8.2%	6.9%[59 µM]	51.2%	-16.4%	·	8.2%
COc1ccc(-c2ccc(CNc3ccc4[nH]c(=O)[nH]c4c3)o2)cc1Cl	-11.6%	-10.7%[59 µM]	25.4%	-10.2%	·	13.4%
CC(=O)N1C(=O)/C(=C2\SC(=S)N(NS(=O)(=O)c3ccc(C)cc3)C2=O)c2ccccc21	?	·	-9.3%	?	-1.3%	16.1%
O=C(c1ccccc1Oc1ccccc1)N1CCN(c2ccccc2)CC1	-35.7%	39.8µM*	-24.3%	9.8%	-4.8%	7.3%
Cc1oc(-c2cc(F)ccc2F)nc1CN1CCN(c2cnccn2)CC1	-19.9%	·	26.2%	70.8µM*	-7.9%	-6.7%
Cc1nn(Cc2ccc(C(=O)N3c4ccc(F)cc4CCC3C)o2)c(C)c1Br (stereo not given)	-25.6%	50.1µM*	25.2%	-25.5%	·	-1.7%
S=c1[nH]nc(Cc2ccccc2)n1-c1cccc2ccccc12	25.1µM*	10µM*	5.7%	-32.0%	-8.6%	12.6µM*
CN(C(=O)c1cccc(C#N)c1)c1nnc(-c2ccncc2)s1	-4.8%	?	45.9%	-1.3%	0.1%	12.0%
